Test results taken from PMC5540273 (PLoS ONE, 2017).
Read-outs that look alike come from different tables or passages of the source.

Assays:
ZAK = settings: concentration: 1 μM,replicates: in singlicate; n = 1
ZAP70 = settings: concentration: 1 μM,replicates: in singlicate; n = 1
p38-alpha = tested on: T1, p38-alpha; settings: n = 1
T1 construct: gene MAPK14

p38-beta = tested on: T2, p38-beta; settings: concentration: 1 μM,replicates: in singlicate; n = 1
T2 construct: gene MAPK11

p38-delta = settings: concentration: 1 μM,replicates: in singlicate; n = 1
p38-gamma = tested on: T3, p38-gamma; settings: concentration: 1 μM,replicates: in singlicate; n = 1
T3 construct: gene MAPK12

[1] = concentration: 1 μM,replicates: in singlicate
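Also: KINOMEscan kinase panel screen.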

Row | SMILES | %Inh (ZAK) | %Inh (ZAP70) | %Inh (p38-alpha; [1]) | %Inh (p38-beta) | %Inh (p38-delta) | %Inh (p38-gamma) | %Inh (p38-alpha; 1 µM)
1 | CNC(=O)c1ccccc1Sc1ccc2c(/C=C/c3ccccn3)n[nH]c2c1 | 53% | 0% | 5% | 15% | 10% | 25% | 
2 | CN(C)CC(O)COc1ccc(Nc2nccc(-c3cnn4nc(N5CCOCC5)ccc34)n2)cc1 (stereo not shown) [GW767488] | 14% | 36% | 6% | 23% | 38% | 73% | 
3 | NC(=O)c1cc(-c2ccccc2)cc2c(C3CCNCC3)c[nH]c12 [GSK301362] | 0% | 0% | 0% | 0% | 35% | 0% | 
4 | Cl.Cl.Nc1nc(-c2ccc3c(N)n[nH]c3c2)cc(N2CCCC(NC(=O)c3ccccc3)C2)n1 (stereo not shown) [GSK2286775] | 100% | 0% | 0% | 0% | 21% | 21% | 
5 | C=CC(=O)Nc1cc2c(Nc3ccc(F)c(Cl)c3)ncnc2cc1OCCCN1CCOCC1 [GW781483] | 0% | 31% | 19% | 0% | 20% | 0% | 
6 | CCN(CC)CCOc1ccc(Nc2ncc3cc(-c4c(Cl)cccc4Cl)c(=O)n(C)c3n2)cc1 [SB-601273] | 94.2% | 63% | 100% | 98.1% | 16% | 18% | 
7 | Cc1cc2cn[nH]c2cc1-c1cccc2c(N)c(C(N)=O)nnc12 | 21% | 32% | 0% | 2% | 0% | 52% | 
8 | C[C@@H]1CCN(C(=O)CC#N)C[C@@H]1N(C)c1ncnc2[nH]ccc12 | 0% | 0% | 1% | 13% |  |  | 
9 | Cc1n[nH]c2ccc(-c3cc(OC[C@@H](N)Cc4ccccc4)cnc3-c3ccoc3)cc12.O=C(O)C(F)(F)F.O=C(O)C(F)(F)F [GSK507358] | 0% | 0% |  | 0% | 50% | 33% | 
10 | Cl.Oc1cc(-c2nc(-c3ccccc3)[nH]c2-c2ccncc2)ccc1Cl [SB-386023] | 25% | 15% |  | 26% | 0% | 36% | 85%
11 | Cc1ccc(-n2nc(C(C)(C)C)cc2NC(=O)Nc2ccc(OCCN3CCOCC3)c3ccccc23)cc1 [GW839464] |  | 0% |  | 56% | 90.5% |  | 
12 | CCN(CC)CCCCNc1ncc2cc(-c3c(Cl)cccc3Cl)c(NC(=O)NC(C)(C)C)nc2n1 | 1% | 0% | 98.2% | 81% | 28% | 26% | 
13 | C[C@H]1Oc2cc(cnc2N)-c2c(nn(C)c2C#N)CN(C)C(=O)c2ccc(F)cc21 | 0% | 0% | 9% | 18% | 0% | 5% | 
14 | O=C(NCCNc1ccnc(NCc2ccc(F)cc2)n1)c1cc2ccccc2s1 [GSK1379944] | 14% | 0% | 77% | 0% | 40% | 0% | 
15 | Nc1nc(Nc2ccccc2)cc(-c2ccc3c(N)n[nH]c3c2)n1 [GSK2225749] | 3% | 0% | 0% | 0% | 0% | 0% | 
16 | CCn1c(-c2nonc2N)nc2c(C#CC(C)(C)O)nc(OCCN)cc21.Cl.Cl [GSK902056] | 14% | 0% | 0% | 0% | 16% | 0% | 
17 | O=C(NCCCN1CCOC1=O)c1cnc(NCc2cc(Cl)ccc2Cl)nc1NC1CCCC1 | 10% | 0% | 9% | 0% | 44% | 1% | 
18 | CC(C)N1C(=O)Cc2cc(Nc3ncc(C(F)(F)F)c(NCc4cccc(S(C)(=O)=O)c4)n3)ccc21 | 0% | 62% | 96.4% | 2% | 0% | 0% | 
19 | Cc1cc(C(=O)Nc2ccc(Oc3ccc4nc(NC(=O)C5CC5)cn4n3)cc2)nn1-c1ccccc1 | 48% | 0% | 11% | 27% | 0% | 52% | 
20 | Cl.Cl.NC[C@H](Cc1ccc(C(F)(F)F)cc1)NC(=O)c1cc(Br)c(-c2ccnc3[nH]ccc23)s1 [GSK1487252] | 0% | 0% | 0% | 0% | 12% | 38% | 
21 | Cl.Cl.NC[C@H](CC1CCCCC1)NC(=O)c1cc(Br)c(-c2ccnc3[nH]ccc23)s1 [GSK1581427] | 0% | 0% | 0% | 0% | 4% | 0% | 
22 | C[C@@H](Oc1cc(-c2cnn(C3CCNCC3)c2)cnc1N)c1c(Cl)ccc(F)c1Cl | 4% | 10% | 2% | 25% | 30% |  | 
23 | Cc1occc1-c1nc(N)c(OC[C@@H](N)Cc2c[nH]c3ccccc23)cc1-c1cc2c(C)n[nH]c2cn1 [GSK1660450] | 31% | 0% |  | 0% | 22% | 24% | 
24 | CN(C)CCOc1ccc(-c2cc(-c3c[nH]nc3-c3ccccn3)ccn2)cc1 [GW835314] | 60% | 11% | 16% | 4% | 0% | 27% | 
25 | COc1ccc(C[C@@H](CN)NC(=O)c2cc(Br)c(-c3ccnc4[nH]ccc34)s2)cc1.Cl.Cl [GSK1389063] | 0% | 0% | 0% | 0% | 46% | 0% | 
26 | CC(C)Nc1cc(-c2ccc3c(N)n[nH]c3c2)nc(N)n1 [GSK2221681] | 0% | 0% | 0% | 0% | 1% | 2% | 
27 | Cc1ccc2c(-c3ccncc3)c(-c3ccc(F)cc3)nn2c1.Cl [GW461484] | 14% | 0% | 99.9% | 39% | 13% | 12% | 
